# Data taken from PubChem BioAssay (NCATS).
# Records with an inconclusive call do not appear. Calls of active or inactive are those of the source. Unless noted, the call rests on the fitted dose curve; in most records, active means well fitted curve in the direction sought with a large enough effect; inconclusive means small, poorly fitted or top-dose-only effect, or another doubt; inactive means no such curve, though single readings can be large; an effect the other way counts as inactive or inconclusive.
# Tests used:
# [1] = biological target: Tyrosine-protein kinase Yes (Homo sapiens) (UniProt P07947); test: qHTS for small molecule inhibitors of Yes1 kinase: Primary Screen (AID 686947); further: nearly all actives have a fitted effect of over 60% in size; further: potency means the concentration at half of the fitted maximal effect
# Procedure, shortened: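 ADP-Glo luminescence readout; final 4 nM Yes1, 0.1 mM ATP, 0.3 mg/mL poly(E4Y), Tris pH 7.5, MgCl2, DTT, Brij-35. 20 min compound preincubation, 60 min reaction at RT. Normalized to DMSO wells with and without enzyme.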
# [2] = qHTS for small molecule inhibitors of Yes1 kinase: Counter Assay (AID 686950);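 further: no kinase present so only ADP-Glo detection of a fixed ADP amount is tested; luminescence from ADP-Glo reporting ADP in a fixed ATP and ADP mixture; 0% = DMSO wells with ATP plus ADP and -100% = ATP-only wells without ADP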
# Procedure, shortened: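 Luminescence read-out from ADP-Glo quantifies a fixed ADP amount (0.02 mM ADP with 0.08 mM ATP) after 60 min at room temperature; signal is normalized between DMSO wells with ATP/ADP and with 0.1 mM ATP alone.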
# [3] = qHTS Assay for Identifying Gametocytocidal Compounds (AID 743244); further: potency means the concentration at half of the fitted maximal effect;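 on max response: on the % scale 0 is the no-effect control and ±100 the full control effect; actives lower the fluorescent signal which means gametocytes are killed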; details: P. falciparum 3D7 stage III-V gametocytes, alamarBlue, 72 h; max response: stronger effect = lower value
# Procedure, shortened: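 Stage III–V gametocytes of P. falciparum 3D7 were seeded at 20,000 cells/well onto pre-dispensed compounds. After 72 h, 37 °C, 5% CO2, alamarBlue was added for another 24 h.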
# [4] = qHTS profiling for inhibitors of Plasmodium falciparum (3D7) proliferation (AID 743322; call rule not given here;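 further: infected erythrocytes exposed to compound for 72 h before lysis; 100% = DMSO vehicle wells and 0% = 0.29 µM artemisinin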); details: P. falciparum 3D7 proliferation; at 28.7 µM (top of the series)
# Procedure, shortened: (§1)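 Erythrocytes infected with P. falciparum (0.3% parasitemia, 2.5% hematocrit) incubated with compounds 72 h at 37 C, 5% CO2. Lysis with saponin/Triton buffer containing SYBR Green I, overnight at room temperature in the dark; DNA fluorescence (485/535 nm) normalised to 0.29 uM artemisinin and DMSO.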
# [5] = qHTS profiling for inhibitors of Plasmodium falciparum (DD2) proliferation (AID 743323; call rule not given here); details: lower = more inhibition; at 28.7 µM (top of the series)
# Procedure, shortened: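 Parasite proliferation measured via DNA-dye fluorescence, as uninfected erythrocytes lack DNA. Cultures at 0.3% parasitemia and 2.5% hematocrit incubated 72 h with compound; signal scaled between vehicle and 0.29 uM artemisinin wells.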
# [6] = qHTS profiling for inhibitors of Plasmodium falciparum (HB3) proliferation (AID 743324); details: Plasmodium falciparum HB3 blood-stage proliferation; at 28.7 µM (top of the series);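 further: 100% = DMSO vehicle wells and 0% = artemisinin-treated control wells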
# Procedure, shortened: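 P. falciparum HB3 grown in erythrocytes (0.3% parasitemia, 2.5% hematocrit final) with compound for 72 h at 37 C, 5% CO2. Parasite DNA detected by SYBR Green after saponin/triton lysis overnight; normalized to 0.29 uM artemisinin and DMSO.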
# [7] = qHTS profiling of the MIPE4 collection as inhibitors of Plasmodium falciparum (3D7) proliferation (AID 743344; call rule not given here;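 further: scaled between DMSO vehicle wells and 0.29 µM artemisinin as full inhibition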); details: P. falciparum 3D7 in erythrocytes, SYBR Green DNA fluorescence, 72 h; at 28.5 µM (top of the series) unless noted
# Procedure, shortened: as §1
# [8] = qHTS profiling of the MIPE4 collection as inhibitors of Plasmodium falciparum (DD2) proliferation (AID 743345; call rule not given here); details: P. falciparum Dd2 in erythrocytes, SYBR Green DNA, 72 h; at 28.5 µM (top of the series) unless noted
# Procedure, shortened: as §1
# [9] = biological target: Arylsulfatase A (Homo sapiens) (UniProt P15289); test: qHTS screen for enhancers of Arylsulfatase A (ASA1): LOPAC Validation Assay (AID 720538); details: outcome: dose series up to 57.5 µM
# Procedure, shortened: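 SV40-transformed fibroblasts from an MLD patient (ASA-I179S) were treated with compound for 48 h at 37 C. They were then lysed with 0.5 mM pNCS substrate (final) for 14 h at room temperature and stopped with NaOH; signal read by fluorescence (Ex 525/Em 598 nm), with increase denoting enhanced activity.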
# [10] = qHTS for compounds that reverse cellular toxicity of Amyloid beta (A-beta) peptide in yeast: LOPAC Validation Assay (AID 720559);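 further: plate controls were DMSO for no effect and equimolar ferric chloride plus clioquinol rescue for full effect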
# Procedure, shortened: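 Yeast expressing toxic A-beta grown with pinned compounds at 30 C for 48 hr. Growth measured as absorbance at 600 nm; data normalized to DMSO and to an equimolar FeCl3/clioquinol mixture as positive control.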
# [11] = qHTS for Activators of Parkin Expression: LOPAC Validation Assay (NLuc Reporter) (AID 720572;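 further: 0% = DMSO and 100% = positive control compound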)
# Procedure, shortened: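 Parkin promoter-driven FLuc/NLuc neuronal reporter cells; 24 h plating, 7-pt dose response, 24 h at 37 C/5% CO2; FLuc then NanoLuc reagent, 10 min each, luminescence; DMSO/positive control normalized.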
# [12] = qHTS for Activators of Parkin Expression: LOPAC Validation Assay (FLuc Reporter) (AID 720573;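 further: 0% = DMSO and 100% = positive control compounds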)
# Procedure, shortened: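 Neuronal cell line stably expressing FLuc/NLuc coincidence reporter under the Parkin promoter, 1,500 cells/well, dosed 24 h after seeding in 7-point series for 24 h at 37 C. FLuc luminescence read; normalized to DMSO and positive control (100%).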
# [13] = biological target: Hexokinase-4 (Homo sapiens) + Glucokinase regulatory protein (Homo sapiens) (UniProt P35557+Q14397); test: qHTS assay for inhibitors of recombinant human GCK-GKRP interaction: Diaphorase-coupled assay (AID 743205)
# Procedure, shortened: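 Compounds pre-incubated 20 min with substrate, then 10 nM GST-GCK with 10 nM FLAG-GKRP added. GCK activity coupled via G6PDH and diaphorase to resorufin (5 mM glucose, 0.4 mM ATP, 0.15 mM NADP+, pH 7.6), read kinetically over 30 minutes at Ex 525/Em 590 nm.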
# Tyrosine-protein kinase Yes (Homo sapiens), sequence (P07947 whole entry, looked up): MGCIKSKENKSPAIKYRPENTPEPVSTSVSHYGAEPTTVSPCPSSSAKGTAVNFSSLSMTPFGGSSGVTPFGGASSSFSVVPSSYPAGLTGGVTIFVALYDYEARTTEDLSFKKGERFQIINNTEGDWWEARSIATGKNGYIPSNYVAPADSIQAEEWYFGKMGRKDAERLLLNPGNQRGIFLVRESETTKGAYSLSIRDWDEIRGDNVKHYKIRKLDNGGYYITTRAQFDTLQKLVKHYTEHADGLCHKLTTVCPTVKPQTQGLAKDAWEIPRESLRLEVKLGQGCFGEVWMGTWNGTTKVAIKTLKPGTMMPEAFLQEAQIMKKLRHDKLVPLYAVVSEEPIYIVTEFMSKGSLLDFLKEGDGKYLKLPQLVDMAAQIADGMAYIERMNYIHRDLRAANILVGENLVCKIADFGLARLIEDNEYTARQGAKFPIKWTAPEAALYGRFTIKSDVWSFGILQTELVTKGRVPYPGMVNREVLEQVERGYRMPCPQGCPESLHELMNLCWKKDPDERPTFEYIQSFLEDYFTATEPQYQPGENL
# Arylsulfatase A (Homo sapiens), sequence (P15289 whole entry, looked up): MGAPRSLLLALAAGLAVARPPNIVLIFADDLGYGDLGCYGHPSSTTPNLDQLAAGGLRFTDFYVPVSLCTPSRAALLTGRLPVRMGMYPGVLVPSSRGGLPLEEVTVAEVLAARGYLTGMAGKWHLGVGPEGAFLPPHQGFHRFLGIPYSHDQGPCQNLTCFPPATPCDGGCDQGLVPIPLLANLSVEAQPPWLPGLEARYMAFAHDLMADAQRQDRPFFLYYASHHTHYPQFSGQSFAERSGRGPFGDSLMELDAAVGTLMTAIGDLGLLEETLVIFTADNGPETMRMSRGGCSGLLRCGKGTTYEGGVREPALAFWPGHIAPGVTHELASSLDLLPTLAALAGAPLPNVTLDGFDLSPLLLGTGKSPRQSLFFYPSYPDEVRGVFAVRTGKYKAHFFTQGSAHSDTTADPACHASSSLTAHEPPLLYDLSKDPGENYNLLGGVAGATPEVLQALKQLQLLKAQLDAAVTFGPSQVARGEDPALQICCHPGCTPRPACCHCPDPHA
# Hexokinase-4 (Homo sapiens) + Glucokinase regulatory protein (Homo sapiens), sequence (P35557 whole entry, looked up): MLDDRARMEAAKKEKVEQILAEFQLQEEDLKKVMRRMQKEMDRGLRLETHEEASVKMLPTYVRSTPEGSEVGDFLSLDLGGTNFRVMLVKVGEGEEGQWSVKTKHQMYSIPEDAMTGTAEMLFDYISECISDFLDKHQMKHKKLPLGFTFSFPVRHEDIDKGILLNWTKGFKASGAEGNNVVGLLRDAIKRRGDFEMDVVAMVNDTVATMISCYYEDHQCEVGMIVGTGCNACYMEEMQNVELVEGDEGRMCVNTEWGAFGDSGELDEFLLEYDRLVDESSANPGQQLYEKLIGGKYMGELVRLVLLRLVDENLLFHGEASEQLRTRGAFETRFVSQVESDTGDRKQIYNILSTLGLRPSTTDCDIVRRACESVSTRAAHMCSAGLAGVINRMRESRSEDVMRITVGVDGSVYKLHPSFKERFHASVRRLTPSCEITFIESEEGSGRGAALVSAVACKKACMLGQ
# Hexokinase-4 (Homo sapiens) + Glucokinase regulatory protein (Homo sapiens), sequence (Q14397 whole entry, looked up): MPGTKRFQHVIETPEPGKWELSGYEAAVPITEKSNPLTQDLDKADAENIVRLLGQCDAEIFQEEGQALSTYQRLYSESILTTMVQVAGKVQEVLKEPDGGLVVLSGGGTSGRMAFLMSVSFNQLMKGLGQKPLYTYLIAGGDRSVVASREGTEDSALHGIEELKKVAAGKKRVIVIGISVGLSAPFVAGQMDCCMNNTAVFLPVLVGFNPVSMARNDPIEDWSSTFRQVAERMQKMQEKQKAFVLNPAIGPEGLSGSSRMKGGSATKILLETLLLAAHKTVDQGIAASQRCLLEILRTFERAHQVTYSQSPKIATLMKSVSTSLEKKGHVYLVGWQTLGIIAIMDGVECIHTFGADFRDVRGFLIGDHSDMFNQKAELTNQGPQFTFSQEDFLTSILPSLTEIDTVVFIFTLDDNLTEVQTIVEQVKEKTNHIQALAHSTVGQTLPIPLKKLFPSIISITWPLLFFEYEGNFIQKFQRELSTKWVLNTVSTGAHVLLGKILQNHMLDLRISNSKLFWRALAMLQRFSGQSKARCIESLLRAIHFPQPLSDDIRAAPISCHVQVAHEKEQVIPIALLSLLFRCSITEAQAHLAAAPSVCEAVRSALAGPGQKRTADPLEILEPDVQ
compound,measurement,setting,value
CC(C)(C)c1cc(C(=O)O)c(NC(=O)Nc2ccc3[nH]ncc3c2)s1,Potency,[1],inactive
same,outcome,[2],inactive
same,max response,[3],39.1% (inactive)
same,remaining parasite growth % (stronger effect = lower value),[4],97%
same,"activity, percent of control",[5],95.5%
same,"remaining proliferation (% of control), lower = more inhibition",[6],70.8%
same,"parasite growth, % of DMSO control",[7],74.4%
same,"parasite growth remaining, % of DMSO control (lower = more inhibition)",[8],93.1%
COc1cc(N2CCC(N3CCN(C)CC3)CC2)ccc1Nc1ncc(Cl)c(Nc2ccccc2S(=O)(=O)C(C)C)n1,outcome,[2],inactive
same,Potency,[3],4.69 µM (active)
same,remaining parasite growth % (stronger effect = lower value),[4],-0.393%
same,"activity, percent of control",[5],0.218%
same,"remaining proliferation (% of control), lower = more inhibition",[6],-1.09%
same,"parasite growth, % of DMSO control",[7],3.8%
same,"parasite growth remaining, % of DMSO control (lower = more inhibition)",[8],7.75%
CC(=O)N(C)C1(c2ccccc2)CCN(CCC[C@]2(c3ccc(Cl)c(Cl)c3)CCCN(C(=O)c3ccccc3)C2)CC1,Potency,[1],inactive
same,outcome,[2],inactive
same,remaining parasite growth % (stronger effect = lower value),[4],-0.589%
same,"activity, percent of control",[5],-0.455%
same,"remaining proliferation (% of control), lower = more inhibition",[6],-1.35%
same,"parasite growth, % of DMSO control",[7],6.96%
same,"parasite growth remaining, % of DMSO control (lower = more inhibition)",[8],7.14%
Clc1ccc(Cn2c(CN3CCCC3)nc3ccccc32)cc1,outcome,[9],inactive; inhibitor; fitted 0.0054 uM
same,outcome,[10],inactive
same,Potency,[11],inactive
same,Potency,[12],inactive
same,outcome,[13],inactive
Cn1cc(C=C2C(=O)Nc3cccnc32)c2ccccc21,Potency,[1],0.519 µM (active)
same,outcome,[2],inactive
same,"parasite growth, % of DMSO control",[7],42.6%
same,"parasite growth remaining, % of DMSO control (lower = more inhibition)",[8],82.2%
CN1CCN(CCOc2cc(OC3CCOCC3)c3c(Nc4c(Cl)ccc5c4OCO5)ncnc3c2)CC1,outcome,[2],inactive
same,Potency,[3],18.7 µM (active)
same,remaining parasite growth % (stronger effect = lower value),[4],0.208%
same,"activity, percent of control",[5],1.7%
same,"remaining proliferation (% of control), lower = more inhibition",[6],-0.659%
same,"parasite growth, % of DMSO control",[7],5.31%
same,"parasite growth remaining, % of DMSO control (lower = more inhibition)",[8],8.1%
N#Cc1ccc(NC(=O)Nc2ccccc2Br)c2n[nH]nc12,outcome,[2],inactive
same,max response,[3],26.2% (inactive)
same,remaining parasite growth % (stronger effect = lower value),[4],66.9%
same,"activity, percent of control",[5],69.6%
same,"remaining proliferation (% of control), lower = more inhibition",[6],37.3%
same,"parasite growth, % of DMSO control",[7],7.67%
same,"parasite growth remaining, % of DMSO control (lower = more inhibition)",[8],65.9%
CC(C)(C)COc1ccc(-n2cc(C(=O)O)cn2)cc1C#N,Potency,[1],inactive
same,outcome,[2],inactive
same,max response,[3],54.6% (inactive)
same,remaining parasite growth % (stronger effect = lower value),[4],28.3%
same,"activity, percent of control",[5],88.8%
same,"remaining proliferation (% of control), lower = more inhibition",[6],91.7%
same,"parasite growth remaining, % of DMSO control (lower = more inhibition)",[8],90.1%
COc1cc2ncnc(-n3nc(-c4ccccn4)nc3N)c2cc1OC,Potency,[1],2.74 µM (active)
same,outcome,[2],inactive
same,remaining parasite growth % (stronger effect = lower value),[4],68.8%
same,"activity, percent of control",[5],96.4%
same,"remaining proliferation (% of control), lower = more inhibition",[6],74%
same,"parasite growth, % of DMSO control",[7],15.5%
same,"parasite growth remaining, % of DMSO control (lower = more inhibition)",[8],31.2%
